A number with no mark means an inactive call. How the calls were made is not given here.

The target in the experiment is Pantothenate synthetase (Mycobacterium tuberculosis (strain ATCC 25618 / H37Rv)) (UniProt P9WIL5). Kind of experiment: Recombinant Mtb pantothenate synthetase (PanC) inhibitors, coupled enzyme, confirmatory (AID 375).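 Further: 0% = full reaction with vehicle and 100% = no enzyme background.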 To be noted: coupled enzyme assay; at 10 µM, active compounds read high.
Pantothenate synthetase (Mycobacterium tuberculosis (strain ATCC 25618 / H37Rv)), sequence (P9WIL5 whole entry, looked up): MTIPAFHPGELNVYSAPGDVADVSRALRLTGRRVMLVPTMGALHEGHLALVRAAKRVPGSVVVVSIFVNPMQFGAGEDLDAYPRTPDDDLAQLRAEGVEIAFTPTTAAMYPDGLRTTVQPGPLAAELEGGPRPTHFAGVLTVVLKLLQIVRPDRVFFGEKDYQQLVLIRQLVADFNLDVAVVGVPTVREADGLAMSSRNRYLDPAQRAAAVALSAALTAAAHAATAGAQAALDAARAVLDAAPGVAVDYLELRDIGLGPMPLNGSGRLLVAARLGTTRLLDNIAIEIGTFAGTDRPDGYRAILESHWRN
For `CCn1c(Cc2ccccc2)nnc1SCC(=O)Nc1nc2ccccc2s1`, the inhibition was 2%.
Regarding `COC(=O)C1=C(C)NC(C)=C(C(=O)OC)C1c1cc2cc(C)ccc2[nH]c1=O`, the inhibition is 3%.
Under `O=C(O)C1CC(=O)N(c2ccc(OCc3ccccc3Cl)cc2)C1` (configuration not stated) stands 0%; under `CC(=O)Nc1ccc(Oc2ccc3nc(C)[nH]c3c2)cc1`, 0%.
As for `O=C(NC1CCCC1)C(c1cccs1)N(Cc1ccco1)C(=O)Cn1nnc(-c2cccs2)n1` (configuration not stated), the inhibition is 0%.
Turning to `O=C(COC(=O)c1cccc(S(=O)(=O)N2CCc3ccccc32)c1)NC1CCS(=O)(=O)C1` (configuration not stated), the inhibition was 0%.
`COc1cc2c(cc1NCc1ccccn1)oc1ccccc12`: the inhibition is 0%.
Regarding `O=C(Nc1ccc2c(c1)OCCO2)c1ccco1`, the inhibition is 5%.
Consider `CC(=O)Nc1ccn(-c2ccccc2)n1`, for which the inhibition was 2%.
Turning to `COc1ccc(Oc2c(C)oc3cc(OC(=O)N4CCOCC4)ccc3c2=O)cc1`, the inhibition was 3%.
On to `CCN(CC)c1ccc(NC(=O)CN2C(=O)CC(C)(C)S(=O)(=O)c3ccccc32)c(C)c1`, for which the inhibition was 0%.
On to `Cc1ccc(NC(=O)C2CCCN2S(=O)(=O)c2cccc3cccnc23)cc1F` (configuration not stated), for which the inhibition is 0%.
With `CN(C(=O)c1c(Cl)nc2sccn12)C1CCCCC1`, the inhibition was 0%.
Regarding `COc1cccc(N2C(=O)N(c3ccccc3Cl)C3CS(=O)(=O)CC32)c1` (configuration not stated), the inhibition is 3%.
For `CCOC(=O)c1c(C)oc2ccc(O)c(CN(C)C)c12`, the inhibition was 0%.
For the compound `O=C(O)CCC(=O)NC1CCCCC1NC(=O)CCC(=O)O` (configuration not stated), the inhibition was 0%.
In the case of `CCOc1ccc(S(=O)(=O)Nc2cccc(Cl)c2)cc1`, the inhibition was 1%.

Values taken from PubChem BioAssay.
